Measured values: PMC7862700, “An all-to-all approach to the identification of sequence-specific readers for epigenetic DNA modifications on cytosine”

Legend:
Experiment in all cases: DAPPL (digital affinity profiling via proximity ligation, sequencing); 10 mM Tris-HCl pH 7.5, 50 mM NaCl, 1 mM DTT, 4% glycerol, room temperature, 30 min; GST-TFs on glutathione beads, 16-mer random dsDNA library, 0.1% formaldehyde crosslink after washing; high values mean tight binding
FLI1 = biological target: T1, FLI1 (Homo sapiens, UniProt Q01543 1-452); settings: protein: recombinant; tags: N-terminal GST; dsDNA, one strand shown
T1 sequence: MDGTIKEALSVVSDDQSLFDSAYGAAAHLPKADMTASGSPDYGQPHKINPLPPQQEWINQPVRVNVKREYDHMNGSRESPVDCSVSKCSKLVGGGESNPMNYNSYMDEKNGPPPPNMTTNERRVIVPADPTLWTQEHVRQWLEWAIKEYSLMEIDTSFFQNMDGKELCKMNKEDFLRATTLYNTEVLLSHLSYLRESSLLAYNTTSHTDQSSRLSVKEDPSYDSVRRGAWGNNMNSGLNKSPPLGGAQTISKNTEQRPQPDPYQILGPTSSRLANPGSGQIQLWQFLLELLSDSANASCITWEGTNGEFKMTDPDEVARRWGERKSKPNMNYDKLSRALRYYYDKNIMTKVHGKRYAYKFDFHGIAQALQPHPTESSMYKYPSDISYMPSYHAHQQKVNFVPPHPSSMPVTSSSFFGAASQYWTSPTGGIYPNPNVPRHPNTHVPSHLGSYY
How it was run: (§1)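 Binding signal is given per hexamer as its read frequency for a factor divided by its frequency in the tag-only sample. GST-fused human transcription factors were expressed in yeast, captured on glutathione beads, barcoded with DNA and pooled with that sample, then incubated with 200 nmole of a 16-mer random double-stranded DNA library in Tris/NaCl/DTT/glycerol buffer for 30 min at room temperature. The pools were then washed, crosslinked, proximity-ligated, amplified by PCR and sequenced on an Illumina NextSeq500.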

ELK1 = biological target: T2, ELK1 (Homo sapiens, UniProt P19419 1-428); settings: protein: recombinant; tags: N-terminal GST; dsDNA, one strand shown
T2 sequence: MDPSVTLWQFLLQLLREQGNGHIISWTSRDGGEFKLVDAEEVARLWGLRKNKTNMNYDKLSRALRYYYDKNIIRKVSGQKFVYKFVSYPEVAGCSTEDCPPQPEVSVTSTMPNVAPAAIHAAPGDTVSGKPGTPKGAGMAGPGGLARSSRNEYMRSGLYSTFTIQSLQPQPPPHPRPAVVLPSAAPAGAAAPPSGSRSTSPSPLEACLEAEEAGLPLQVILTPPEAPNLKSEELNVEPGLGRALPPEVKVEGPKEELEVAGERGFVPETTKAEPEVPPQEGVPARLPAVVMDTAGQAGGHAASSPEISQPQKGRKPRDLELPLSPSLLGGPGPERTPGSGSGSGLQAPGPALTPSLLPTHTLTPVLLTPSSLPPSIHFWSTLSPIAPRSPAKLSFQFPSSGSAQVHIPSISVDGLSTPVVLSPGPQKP
How it was run: as §1

GABPA = biological target: T3, GABPA (Homo sapiens, UniProt Q06546 1-454); settings: protein: recombinant; tags: N-terminal GST; dsDNA, one strand shown
T3 sequence: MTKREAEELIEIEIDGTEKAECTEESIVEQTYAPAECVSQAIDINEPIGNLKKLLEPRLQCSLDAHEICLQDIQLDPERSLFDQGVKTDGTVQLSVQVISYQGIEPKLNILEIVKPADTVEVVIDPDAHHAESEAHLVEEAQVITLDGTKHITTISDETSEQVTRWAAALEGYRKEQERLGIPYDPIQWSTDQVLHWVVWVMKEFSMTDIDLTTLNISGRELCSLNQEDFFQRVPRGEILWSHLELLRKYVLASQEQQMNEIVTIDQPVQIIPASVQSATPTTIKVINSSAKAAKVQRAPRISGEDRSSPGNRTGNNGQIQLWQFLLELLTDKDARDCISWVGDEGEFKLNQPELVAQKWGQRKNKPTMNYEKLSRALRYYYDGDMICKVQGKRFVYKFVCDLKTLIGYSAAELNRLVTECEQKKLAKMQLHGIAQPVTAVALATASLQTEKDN
How it was run: as §1

ERG = biological target: T4, ERG (Homo sapiens, UniProt P11308 1-479); settings: protein: recombinant; tags: N-terminal GST; dsDNA, one strand shown
T4 sequence: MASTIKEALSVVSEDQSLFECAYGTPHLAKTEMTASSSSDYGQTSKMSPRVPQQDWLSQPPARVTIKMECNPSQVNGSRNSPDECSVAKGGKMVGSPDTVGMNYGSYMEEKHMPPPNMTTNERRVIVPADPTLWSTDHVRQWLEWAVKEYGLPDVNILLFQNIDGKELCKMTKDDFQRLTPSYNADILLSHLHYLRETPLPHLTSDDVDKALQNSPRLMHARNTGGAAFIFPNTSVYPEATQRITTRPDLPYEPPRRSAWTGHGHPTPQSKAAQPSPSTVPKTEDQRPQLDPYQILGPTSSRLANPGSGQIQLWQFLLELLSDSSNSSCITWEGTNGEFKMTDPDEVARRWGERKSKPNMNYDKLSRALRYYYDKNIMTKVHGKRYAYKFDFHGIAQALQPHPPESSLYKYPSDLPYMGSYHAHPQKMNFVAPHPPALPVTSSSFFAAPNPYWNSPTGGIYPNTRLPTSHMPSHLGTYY
How it was run: as §1

ELF1 = ELF1 (Homo sapiens, UniProt P32519 1-619); settings: protein: recombinant; tags: N-terminal GST; dsDNA, one strand shown
Sequence of ELF1 (P32519 whole entry): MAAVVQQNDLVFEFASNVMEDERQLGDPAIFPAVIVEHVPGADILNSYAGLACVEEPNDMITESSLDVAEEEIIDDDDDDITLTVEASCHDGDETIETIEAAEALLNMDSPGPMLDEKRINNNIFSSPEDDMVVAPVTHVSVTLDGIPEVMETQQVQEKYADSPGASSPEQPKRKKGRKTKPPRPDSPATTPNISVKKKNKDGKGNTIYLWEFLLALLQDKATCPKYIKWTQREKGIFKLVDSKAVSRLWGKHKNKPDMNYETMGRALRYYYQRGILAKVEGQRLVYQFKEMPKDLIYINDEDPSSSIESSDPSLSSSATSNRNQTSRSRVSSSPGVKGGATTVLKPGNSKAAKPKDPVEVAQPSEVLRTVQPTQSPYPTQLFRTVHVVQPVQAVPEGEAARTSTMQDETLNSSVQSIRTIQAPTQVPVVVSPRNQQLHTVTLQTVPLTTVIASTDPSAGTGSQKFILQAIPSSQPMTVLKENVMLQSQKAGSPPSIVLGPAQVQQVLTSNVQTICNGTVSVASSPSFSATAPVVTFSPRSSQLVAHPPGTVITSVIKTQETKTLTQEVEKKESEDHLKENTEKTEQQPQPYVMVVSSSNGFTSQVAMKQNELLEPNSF
How it was run: as §1

EHF = biological target: T5, EHF (Homo sapiens, UniProt Q9NZC4 1-300); settings: protein: recombinant; tags: N-terminal GST; dsDNA, one strand shown
T5 sequence: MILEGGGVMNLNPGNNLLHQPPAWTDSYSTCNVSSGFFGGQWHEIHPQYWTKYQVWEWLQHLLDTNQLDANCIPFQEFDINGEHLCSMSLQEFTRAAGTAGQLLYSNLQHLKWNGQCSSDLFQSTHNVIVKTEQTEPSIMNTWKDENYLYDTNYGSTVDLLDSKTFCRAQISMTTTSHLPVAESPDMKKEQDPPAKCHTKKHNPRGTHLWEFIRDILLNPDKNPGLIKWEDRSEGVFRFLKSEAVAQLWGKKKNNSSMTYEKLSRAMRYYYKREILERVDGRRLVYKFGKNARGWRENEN
How it was run: as §1

SPI1 = SPI1 (Homo sapiens, UniProt P17947 1-270); settings: protein: recombinant; tags: N-terminal GST; dsDNA, one strand shown
How it was run: as §1

SPIB = SPIB (Homo sapiens, UniProt Q01892 1-262); settings: protein: recombinant; tags: N-terminal GST; dsDNA, one strand shown
Sequence of SPIB (Q01892 whole entry): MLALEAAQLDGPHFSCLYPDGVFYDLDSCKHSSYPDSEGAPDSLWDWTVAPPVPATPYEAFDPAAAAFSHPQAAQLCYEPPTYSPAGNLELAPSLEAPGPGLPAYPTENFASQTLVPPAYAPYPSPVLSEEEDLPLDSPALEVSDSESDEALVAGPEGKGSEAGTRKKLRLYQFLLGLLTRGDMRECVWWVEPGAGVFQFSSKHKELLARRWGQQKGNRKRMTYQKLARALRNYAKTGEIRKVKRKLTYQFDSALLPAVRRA
How it was run: as §1

ELK3 = biological target: T6, ELK3 (Homo sapiens, UniProt P41970 1-407); settings: protein: recombinant; tags: N-terminal GST; dsDNA, one strand shown
T6 sequence: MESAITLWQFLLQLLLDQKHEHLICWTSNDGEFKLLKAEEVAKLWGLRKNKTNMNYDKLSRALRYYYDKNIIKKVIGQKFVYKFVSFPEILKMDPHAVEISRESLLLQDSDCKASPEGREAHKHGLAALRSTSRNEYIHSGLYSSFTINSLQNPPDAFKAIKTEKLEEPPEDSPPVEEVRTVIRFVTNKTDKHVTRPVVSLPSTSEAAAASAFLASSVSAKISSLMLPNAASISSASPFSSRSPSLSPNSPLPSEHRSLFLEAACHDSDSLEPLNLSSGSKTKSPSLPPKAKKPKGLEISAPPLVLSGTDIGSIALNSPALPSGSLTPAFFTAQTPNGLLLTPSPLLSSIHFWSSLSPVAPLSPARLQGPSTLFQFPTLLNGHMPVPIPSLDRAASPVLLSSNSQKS
How it was run: as §1

FEV = biological target: T7, FEV (Homo sapiens, UniProt Q99581 1-238); settings: protein: recombinant; tags: N-terminal GST; dsDNA, one strand shown
T7 sequence: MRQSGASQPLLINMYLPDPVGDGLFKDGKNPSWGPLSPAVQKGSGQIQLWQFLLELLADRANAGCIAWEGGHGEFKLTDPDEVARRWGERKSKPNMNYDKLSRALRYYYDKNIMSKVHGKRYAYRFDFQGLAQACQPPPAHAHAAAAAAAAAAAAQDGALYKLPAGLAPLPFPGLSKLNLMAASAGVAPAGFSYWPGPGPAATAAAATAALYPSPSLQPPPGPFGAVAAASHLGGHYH
How it was run: as §1

ETV5 = ETV5 (Homo sapiens, UniProt P41161 1-510); settings: protein: recombinant; tags: N-terminal GST; dsDNA, one strand shown
Sequence of ETV5 (P41161 whole entry): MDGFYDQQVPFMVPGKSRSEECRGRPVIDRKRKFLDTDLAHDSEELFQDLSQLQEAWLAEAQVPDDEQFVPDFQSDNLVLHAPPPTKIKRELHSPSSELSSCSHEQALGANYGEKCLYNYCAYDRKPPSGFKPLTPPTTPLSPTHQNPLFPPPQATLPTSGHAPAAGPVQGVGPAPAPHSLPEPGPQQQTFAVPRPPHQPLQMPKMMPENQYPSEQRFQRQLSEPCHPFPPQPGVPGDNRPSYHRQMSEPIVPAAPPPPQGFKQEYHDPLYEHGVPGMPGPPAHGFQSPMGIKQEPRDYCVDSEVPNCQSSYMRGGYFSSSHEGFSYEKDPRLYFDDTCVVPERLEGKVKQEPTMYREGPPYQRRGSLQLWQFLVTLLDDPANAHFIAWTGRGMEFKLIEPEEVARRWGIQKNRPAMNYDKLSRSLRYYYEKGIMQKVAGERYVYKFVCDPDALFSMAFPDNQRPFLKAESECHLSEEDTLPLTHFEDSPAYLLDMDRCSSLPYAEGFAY
How it was run: as §1

HSF1 = HSF1 (Homo sapiens, UniProt Q00613 1-529); settings: protein: recombinant; tags: N-terminal GST; chain copies: 3; dsDNA, one strand shown
Sequence of HSF1 (Q00613 whole entry): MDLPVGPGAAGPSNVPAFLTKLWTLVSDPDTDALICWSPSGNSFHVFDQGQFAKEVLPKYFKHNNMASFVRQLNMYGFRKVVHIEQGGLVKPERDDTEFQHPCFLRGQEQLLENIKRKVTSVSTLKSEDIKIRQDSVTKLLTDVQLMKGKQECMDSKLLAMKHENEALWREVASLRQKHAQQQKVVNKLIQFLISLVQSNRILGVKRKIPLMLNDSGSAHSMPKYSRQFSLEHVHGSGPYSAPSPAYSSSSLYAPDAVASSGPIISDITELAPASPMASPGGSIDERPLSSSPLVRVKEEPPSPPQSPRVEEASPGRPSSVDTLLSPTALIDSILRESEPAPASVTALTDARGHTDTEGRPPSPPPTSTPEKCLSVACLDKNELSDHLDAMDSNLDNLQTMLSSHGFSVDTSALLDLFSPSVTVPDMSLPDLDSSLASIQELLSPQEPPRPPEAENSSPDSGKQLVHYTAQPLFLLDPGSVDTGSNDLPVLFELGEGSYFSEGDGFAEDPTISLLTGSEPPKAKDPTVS
How it was run: as §1

ELF4 = ELF4 (Homo sapiens, UniProt Q99607 1-663); settings: protein: recombinant; tags: N-terminal GST; dsDNA, one strand shown
Sequence of ELF4 (Q99607 whole entry): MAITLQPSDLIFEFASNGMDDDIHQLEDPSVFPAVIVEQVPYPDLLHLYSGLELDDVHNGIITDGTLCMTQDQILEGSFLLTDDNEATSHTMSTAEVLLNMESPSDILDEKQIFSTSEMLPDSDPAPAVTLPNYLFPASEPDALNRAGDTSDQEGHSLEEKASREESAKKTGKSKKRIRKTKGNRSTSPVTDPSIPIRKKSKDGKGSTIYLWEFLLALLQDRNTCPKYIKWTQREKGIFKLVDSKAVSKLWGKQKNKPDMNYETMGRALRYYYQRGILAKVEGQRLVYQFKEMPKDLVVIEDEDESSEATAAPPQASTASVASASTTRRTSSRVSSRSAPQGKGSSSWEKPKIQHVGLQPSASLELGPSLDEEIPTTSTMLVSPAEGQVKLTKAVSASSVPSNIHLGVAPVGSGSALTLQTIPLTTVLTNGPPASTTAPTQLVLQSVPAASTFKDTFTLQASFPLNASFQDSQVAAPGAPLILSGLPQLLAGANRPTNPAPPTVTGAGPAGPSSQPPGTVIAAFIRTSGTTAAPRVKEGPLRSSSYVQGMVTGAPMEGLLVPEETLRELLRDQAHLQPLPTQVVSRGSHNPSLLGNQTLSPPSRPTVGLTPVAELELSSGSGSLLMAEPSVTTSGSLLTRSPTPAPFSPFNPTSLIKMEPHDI
How it was run: as §1

ELK4 = biological target: T8, ELK4 (Homo sapiens, UniProt P28324-2 1-405); settings: protein: recombinant; tags: N-terminal GST; dsDNA, one strand shown
T8 sequence: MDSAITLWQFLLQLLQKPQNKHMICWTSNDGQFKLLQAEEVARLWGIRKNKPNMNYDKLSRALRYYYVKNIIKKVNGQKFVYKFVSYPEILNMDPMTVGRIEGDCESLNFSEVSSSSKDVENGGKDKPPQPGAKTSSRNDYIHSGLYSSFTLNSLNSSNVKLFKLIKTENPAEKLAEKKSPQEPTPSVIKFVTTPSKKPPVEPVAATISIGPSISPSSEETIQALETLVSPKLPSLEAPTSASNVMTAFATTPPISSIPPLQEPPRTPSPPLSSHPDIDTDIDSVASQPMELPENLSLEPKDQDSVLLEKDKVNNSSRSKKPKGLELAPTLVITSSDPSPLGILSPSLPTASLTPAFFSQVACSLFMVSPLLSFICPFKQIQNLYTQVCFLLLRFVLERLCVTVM
How it was run: as §1

ETV2 = biological target: T9, ETV2 (Homo sapiens, UniProt O00321 1-342); settings: protein: recombinant; tags: N-terminal GST; dsDNA, one strand shown
T9 sequence: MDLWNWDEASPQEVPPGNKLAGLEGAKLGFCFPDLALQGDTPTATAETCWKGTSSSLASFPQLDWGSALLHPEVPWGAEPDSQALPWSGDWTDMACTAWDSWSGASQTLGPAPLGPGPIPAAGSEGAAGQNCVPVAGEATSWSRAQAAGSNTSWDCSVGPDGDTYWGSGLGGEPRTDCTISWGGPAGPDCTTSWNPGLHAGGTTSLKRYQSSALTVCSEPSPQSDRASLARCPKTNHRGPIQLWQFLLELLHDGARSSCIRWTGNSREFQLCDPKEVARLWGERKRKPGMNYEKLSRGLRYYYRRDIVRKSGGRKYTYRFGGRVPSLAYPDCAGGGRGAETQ
How it was run: as §1

ELF3 = biological target: T10, ELF3 (Homo sapiens, UniProt P78545 1-371); settings: protein: recombinant; tags: N-terminal GST; dsDNA, one strand shown
T10 sequence: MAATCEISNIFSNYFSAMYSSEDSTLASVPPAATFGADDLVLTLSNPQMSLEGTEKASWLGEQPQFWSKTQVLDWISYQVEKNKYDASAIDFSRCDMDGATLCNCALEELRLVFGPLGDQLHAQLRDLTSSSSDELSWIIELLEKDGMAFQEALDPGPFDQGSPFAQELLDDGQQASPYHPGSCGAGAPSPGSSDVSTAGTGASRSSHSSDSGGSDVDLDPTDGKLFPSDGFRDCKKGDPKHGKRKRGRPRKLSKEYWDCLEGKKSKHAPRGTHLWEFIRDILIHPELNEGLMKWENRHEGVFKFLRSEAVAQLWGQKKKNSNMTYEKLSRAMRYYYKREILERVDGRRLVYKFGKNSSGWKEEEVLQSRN
How it was run: as §1

CRX = CRX (Homo sapiens, UniProt O43186 1-299); settings: protein: recombinant; tags: N-terminal GST; dsDNA, one strand shown
Sequence of CRX (O43186 whole entry): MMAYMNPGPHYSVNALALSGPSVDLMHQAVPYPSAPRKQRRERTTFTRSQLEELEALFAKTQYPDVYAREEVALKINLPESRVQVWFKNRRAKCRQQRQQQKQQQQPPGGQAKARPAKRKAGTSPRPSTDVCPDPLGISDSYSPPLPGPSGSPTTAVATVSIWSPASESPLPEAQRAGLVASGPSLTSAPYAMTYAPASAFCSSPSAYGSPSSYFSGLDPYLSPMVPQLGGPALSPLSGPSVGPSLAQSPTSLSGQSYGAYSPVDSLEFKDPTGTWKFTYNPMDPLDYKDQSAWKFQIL
How it was run: as §1

ETV1 = ETV1 (Homo sapiens, UniProt P50549 1-477); settings: protein: recombinant; tags: N-terminal GST; dsDNA, one strand shown
Sequence of ETV1 (P50549 whole entry): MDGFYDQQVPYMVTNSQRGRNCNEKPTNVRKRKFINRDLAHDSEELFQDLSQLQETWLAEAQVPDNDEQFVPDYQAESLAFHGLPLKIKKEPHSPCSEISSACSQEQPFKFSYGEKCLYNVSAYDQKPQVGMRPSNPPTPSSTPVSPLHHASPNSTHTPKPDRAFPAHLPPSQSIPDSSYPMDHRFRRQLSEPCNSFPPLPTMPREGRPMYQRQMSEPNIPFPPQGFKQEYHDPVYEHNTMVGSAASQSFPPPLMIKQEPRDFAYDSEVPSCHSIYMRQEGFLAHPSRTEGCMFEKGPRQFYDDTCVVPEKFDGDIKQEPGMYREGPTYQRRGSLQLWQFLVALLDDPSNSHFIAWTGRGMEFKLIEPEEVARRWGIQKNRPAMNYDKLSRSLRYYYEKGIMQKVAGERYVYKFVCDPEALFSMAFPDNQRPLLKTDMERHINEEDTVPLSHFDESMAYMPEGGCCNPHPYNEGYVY
How it was run: as §1

Sequence	binding signal (FLI1)	binding signal (ELK1)	binding signal (GABPA)	binding signal (ERG)	binding signal (ELF1)	binding signal (EHF)	binding signal (SPI1)	binding signal (SPIB)	binding signal (ELK3)	binding signal (FEV)	binding signal (ETV5)	binding signal (HSF1)	binding signal (ELF4)	binding signal (ELK4)	binding signal (ETV2)	binding signal (ELF3)	binding signal (CRX)	binding signal (ETV1)
GTTTTA	1.17 fold enrichment (6-mer frequency, TF over GST control)	1.05 fold enrichment (6-mer frequency, TF over GST control)	1.14 fold enrichment (6-mer frequency, TF over GST control)	1.07 fold enrichment (6-mer frequency, TF over GST control)	1.07 fold enrichment (6-mer frequency, TF over GST control)	1.11 fold enrichment (6-mer frequency, TF over GST control)	1.12 fold enrichment (6-mer frequency, TF over GST control)	1.16 fold enrichment (6-mer frequency, TF over GST control)	1.08 fold enrichment (6-mer frequency, TF over GST control)	1.08 fold enrichment (6-mer frequency, TF over GST control)	1.07 fold enrichment (6-mer frequency, TF over GST control)	1.17 fold enrichment (6-mer frequency, TF over GST control)	1.15 fold enrichment (6-mer frequency, TF over GST control)	1.07 fold enrichment (6-mer frequency, TF over GST control)	1.1 fold enrichment (6-mer frequency, TF over GST control)	1.06 fold enrichment (6-mer frequency, TF over GST control)	1.41 fold enrichment (6-mer frequency, TF over GST control)	1.13 fold enrichment (6-mer frequency, TF over GST control)
CAGATT	1.07 fold enrichment (6-mer frequency, TF over GST control)	1.05 fold enrichment (6-mer frequency, TF over GST control)	–	1.06 fold enrichment (6-mer frequency, TF over GST control)	1 fold enrichment (6-mer frequency, TF over GST control)	1.01 fold enrichment (6-mer frequency, TF over GST control)	1.03 fold enrichment (6-mer frequency, TF over GST control)	1.02 fold enrichment (6-mer frequency, TF over GST control)	1.12 fold enrichment (6-mer frequency, TF over GST control)	1 fold enrichment (6-mer frequency, TF over GST control)	1 fold enrichment (6-mer frequency, TF over GST control)	1.75 fold enrichment (6-mer frequency, TF over GST control)	1.06 fold enrichment (6-mer frequency, TF over GST control)	1.01 fold enrichment (6-mer frequency, TF over GST control)	1.02 fold enrichment (6-mer frequency, TF over GST control)	1.06 fold enrichment (6-mer frequency, TF over GST control)	2.1 fold enrichment (6-mer frequency, TF over GST control)	1.03 fold enrichment (6-mer frequency, TF over GST control)
